Drawing on PubChem BioAssay, this text covers composite z-score and composite Z-score for 17 compounds.

Activity calls are given as the source filed them.

The target in assay [1] is Albumin (Bos taurus) (UniProt P02769). Nature of the assay: bovine serum albumin binders on microarray, profiling panel, artefact control for SMM control protein annotation, biochemical, small-molecule microarray, Alexa647 label, 635/667 nm fluorescence (AID 1118).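 Also: score merges 667 nm emission intensity and signal-to-noise per printed compound spot.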 As to conditions: BSA-A647 binding, fluorescence 635 nm, higher = more signal.
Chain of Albumin (Bos taurus) (P02769 whole entry, looked up): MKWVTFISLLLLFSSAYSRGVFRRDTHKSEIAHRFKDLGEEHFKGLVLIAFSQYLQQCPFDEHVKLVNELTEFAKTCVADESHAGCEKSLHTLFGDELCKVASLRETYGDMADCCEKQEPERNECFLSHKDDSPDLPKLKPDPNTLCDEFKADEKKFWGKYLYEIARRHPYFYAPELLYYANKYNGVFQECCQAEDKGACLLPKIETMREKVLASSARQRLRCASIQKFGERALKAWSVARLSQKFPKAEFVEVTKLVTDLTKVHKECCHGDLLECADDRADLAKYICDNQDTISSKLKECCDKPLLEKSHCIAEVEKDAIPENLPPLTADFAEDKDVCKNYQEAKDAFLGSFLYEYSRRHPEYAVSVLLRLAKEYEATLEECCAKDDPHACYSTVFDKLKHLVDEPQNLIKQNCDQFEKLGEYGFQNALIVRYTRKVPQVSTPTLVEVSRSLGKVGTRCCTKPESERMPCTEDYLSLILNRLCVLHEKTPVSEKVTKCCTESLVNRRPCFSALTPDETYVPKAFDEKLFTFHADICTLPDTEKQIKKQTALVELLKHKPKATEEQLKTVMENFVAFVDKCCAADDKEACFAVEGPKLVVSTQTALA
The nature of assay [2]: small-molecule microarray binders of probe aXIP, primary screen, biochemical, NeuroSMM set, 635/667 nm fluorescence (AID 1119).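 Also: probe is the protein aXip251-270 applied at 1 µg/mL to compound-printed slides; binding of probe to printed compounds measured as 667 nm fluorescence plus signal to noise.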 As to conditions: higher = more signal, called active from +8 up or from −8 down.
The nature of assay [3]: small-molecule binders of probe aNOTCH3, primary screen, biochemical, small-molecule microarray, 635/667 nm fluorescence (AID 1120).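 Also: probe is a biotin-tagged antibody raised against NOTCH3 rather than NOTCH3 protein; score merges spot fluorescence near 667 nm with spot signal to noise.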 As to conditions: higher = more signal.
The nature of assay [4]: small-molecule binders of probe aNOTCH2, primary screen, biochemical, small-molecule microarray, 635/667 nm fluorescence (AID 1121).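 Also: score merges feature fluorescence read at 667 nm with its signal to noise.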 The note with it: higher = more signal.
The target of assay [5] is Carbonic anhydrase 2 (Homo sapiens) (UniProt P00918). Nature of the assay: CAII small-molecule binders, profiling panel, biochemical, small-molecule microarray, Alexa647-labelled CAII (AID 1122). The note with it: CAII-A647 binding fluorescence, higher = more signal.
A short description of assay [6]: COS7 lysate on small-molecule microarray, probe aHis, 635 nm (AID 1123).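 Also: z-score combines 667nm fluorescence intensity with signal-to-noise per printed compound spot.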 As to conditions: COS7 cell lysate, fluorescence, higher = more signal.
Assay [7] is described as follows: compound binding in COS7 lysate, probe aLAP1, primary screen, cell lysate, small-molecule microarray (AID 1124).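 Also: lysate comes from COS7 cells expressing LAP1 and is applied at 0.3 µg/mL; score merges spot fluorescence near 667 nm with signal-to-noise over triplicate slides.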 As to conditions: probe aLAP1, fluorescence, higher = more signal.
Assay [8] deals with Sam68 (KHDRBS1). Description: Sam68 small-molecule binders, primary screen, biochemical, small-molecule microarray, 635 nm fluorescence (AID 1125).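 Also: score merges 667 nm channel intensity with signal to noise over triplicate slides.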 The note with it: small-molecule microarray binding, higher = more signal.
The subject of assay [9] is Chordin-like protein 2 (CHRDL2). Description: CHRDL2 small-molecule binders, primary screen, biochemical, small-molecule microarray, 635 nm fluorescence (AID 1126).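 Also: printed compound slides probed with Chrdl2 protein at 4 µg/mL for 1 h at 4 C; score merges 667 nm emission intensity with signal to noise over three replicate slides.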 As to conditions: small-molecule microarray binding, fluorescence 635 nm; higher = more signal.
The target of assay [10] is Concanavalin-A (Canavalia ensiformis) (UniProt P02866). Nature of the assay: ConA small-molecule binders, primary screen, artefact control for SMM control protein annotation, biochemical, small-molecule microarray, Alexa647 label, 635 nm (AID 1127).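 Also: z combines 667 nm emission intensity with signal-to-noise across three replicate slides.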 As to conditions: ConA-A647 binding fluorescence, higher = more signal.
Chain of Concanavalin-A (Canavalia ensiformis) (P02866 whole entry, looked up): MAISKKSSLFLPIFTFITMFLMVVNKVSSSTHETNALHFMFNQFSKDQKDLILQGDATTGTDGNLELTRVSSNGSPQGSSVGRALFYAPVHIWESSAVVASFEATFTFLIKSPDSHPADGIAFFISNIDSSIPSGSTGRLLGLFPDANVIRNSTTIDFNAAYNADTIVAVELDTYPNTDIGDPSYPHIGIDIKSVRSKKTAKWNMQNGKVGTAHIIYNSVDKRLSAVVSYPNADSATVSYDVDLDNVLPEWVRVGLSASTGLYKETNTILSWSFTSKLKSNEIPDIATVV

`C=C(CCCC)C(=O)CC[C@@H](OC(=O)c1ccccc1-c1ccccc1C(=O)O)c1cccc(OCCO)c1`: the composite z-score in assay [1] was -0.658; in assay [3], -0.15; in assay [4], -0.154; in [5] it was 0.728; in assay [6], 0.361; in [7] it was 0.742. For the same compound, the results for the composite z-score in assay [8], in assay [9] and in assay [10] were 0.986, 1.22 and -0.5, respectively. For the same compound, the composite Z-score in assay [2] was -0.263 (inactive).

On to `COC(=O)Cn1c(C(=O)N2CCCC2)cc2c1C[C@H]1CN(C(=O)c3ccccc3)[C@@](Cc3ccc(F)cc3)(C(=O)OC)[C@@H]21`, for which the composite z-score was 0.827 in assay [1]; -0.0888 in assay [3]; -0.036 in assay [4]; 0.885 in assay [5]; 0.965 in assay [6]; 0.0395 in assay [7]. Further, the composite z-score in [8] was -1.17; in assay [9] it was -0.451; in [10], -0.432. In [2], the composite Z-score was -0.14 (inactive).

Consider `COc1ccccc1CN1C(=O)c2ccccc2[C@](Cc2ccccc2I)(C(=O)NC(C)C)[C@@H]1c1ccc(CO)cc1`, for which the composite z-score in assay [1] was 0.894; in assay [3], 0.101; in [4], -0.123; in assay [5], 0.131; in assay [6], 2.39; in [7], 0.226. Moreover, the composite z-score was 1.3 in assay [8], 0.286 in assay [9] and 1.16 in [10]. For the same compound, the composite Z-score in assay [2] was 0.338 (inactive).

Take `CC1CC/C=C\[C@H]2OC34C=CCN(CCN5CCOCC5)C(=O)[C@H]3N(CCO)C(=O)[C@@H]4C2C(=O)O1` (stereo not given in full): the composite z-score in [1] is -0.0406; in assay [3], -0.22; in assay [4], -0.104; in assay [5], 0.802; in assay [6], -0.265; in [7] it was 0.973. The composite z-score in assay [8] is -2.29; in [9], -1.02; in [10], -0.889. The composite Z-score in assay [2] is 0.377 (inactive).

`NCCCCCCNC(=O)[C@@H]1C[C@@H]2C(=O)N3CCC[C@H]3C(=O)N2[C@@H]1c1ccc(O)cc1`: the composite z-score in assay [1] was 0.654; in assay [3], -0.0647; in assay [4], -0.182; in [5], 0.291; in [6], 1.32; in [7] it was 0.81. Besides, the composite z-score in assay [8] is 1.25; in [9], 0.417; in assay [10], 1.15. Moreover, in [2], the composite Z-score is -0.259 (inactive).

As for `Cc1c(NC(=O)/C(C#N)=C/C=C/c2ccccc2[N+](=O)[O-])c(=O)n(-c2ccccc2)n1C`, the composite z-score in assay [1] was 0.974; in assay [3], -0.0903; in [4], -0.0234; in assay [5], 0.643; in assay [6], 1.11; in [7], 1.04. Besides, the composite z-score in [8] was 0.708; in [9], 0.704; in [10] it was 0.761. For the same compound, the composite Z-score in assay [2] was -0.148 (inactive).

`CCOc1cc(C(O)C2C=CC3C(=O)N(C4CCCCC4)C(=O)C3N2Nc2ccc(OC)cc2)ccc1O` (stereo not given): the composite z-score in assay [1] is 0.786; in assay [3] it was 0.208; in assay [4] it was 0.0791; in assay [5], 0.441; in assay [6], 2.61; in assay [7] it was 0.717. The composite z-score in assay [8] was 1.28; in assay [9] it was -0.0164; in [10] it was 1.12. The composite Z-score in assay [2] was 0.764 (inactive).

As to `CC(C)CNC(=O)[C@@]1(c2ccc([N+](=O)[O-])cc2)CC(=O)N(C2CCCCC2)[C@@H]1c1ccc(CO)cc1I`, the composite z-score in assay [1] is 0.441; in assay [3], -0.0598; in assay [4], -0.0761; in assay [5], 0.469; in assay [6], 1.86; in assay [7], 0.15. In addition, the composite z-score in assay [8] is 0.754; in [9], -0.662; in [10], 0.282. In addition, the composite Z-score in assay [2] was 0.0911 (inactive).

As for `C=C(CCCC)C(=O)CC[C@@H](OC(=O)c1cccnc1)c1ccccc1OCCO`, the composite z-score is -0.326 in [1]; 0.1 in assay [3]; -0.0804 in assay [4]; 0.406 in assay [5]; -0.256 in [6]; 0.377 in assay [7]. The composite z-score in [8] is 0.44; in assay [9] it was 0.515; in assay [10], -1.51. Also, the composite Z-score in assay [2] was 0.589 (inactive).

With `COCCOC(=O)N1C(=O)[C@@]2(c3ccccc31)[C@H](C(=O)N1CCN(c3ncccn3)CC1)[C@H]1C(=O)O[C@H](c3ccccc3)[C@H](c3ccccc3)N1[C@@H]2c1ccc(OCCO)cc1`, the composite z-score in assay [1] was 0.329; in assay [3], 0.32; in [4], -0.0029; in assay [5], 0.512; in [6], 1.36; in assay [7], 0.341. In addition, the composite z-score in [8] was 1.12; in assay [9], 0.292; in assay [10], 1.13. The composite Z-score in assay [2] is 2.41 (inactive).

Consider `COC(=O)[C@@]1(Cc2ccccc2)[C@H]2c3cc(C(=O)N4CCCC4)[nH]c3C[C@H]2CN1C(=O)c1ccccc1`, for which the composite z-score was determined as 0.5 in assay [1]; 0.0203 in assay [3]; 0.111 in assay [4]; 0.722 in assay [5]; 3.51 in assay [6]; 0.341 in assay [7]. For the same compound, the composite z-score in assay [8] is -1.81; in [9], -0.782; in [10] it was -1.15. The composite Z-score in assay [2] was -0.37 (inactive).

In the case of `O=C1O[C@@H](c2ccccc2)[C@@H](c2ccccc2)N2[C@@H](c3ccc(O)cc3)[C@]3(C(=O)Nc4ccc(C#CC5=CCCCC5)cc43)[C@@H](C(=O)N3CCN(c4ncccn4)CC3)[C@H]12`, the composite z-score was 0.475 in [1]; -0.0328 in assay [3]; -0.111 in assay [4]; 0.573 in assay [5]; 1.72 in assay [6]; 0.299 in assay [7]. Moreover, the composite z-score in [8] was 1.29; in assay [9], 0.363; in assay [10], 1.11. For the same compound, the composite Z-score in [2] was 0.131 (inactive).

For the compound `CCC[C@@H]1C[C@@]1(CCC)[C@@H](NP(=O)(c1ccccc1)c1ccccc1)c1ccc(Cl)cc1`, the composite z-score is -0.811 in [1]; 0.0306 in assay [3]; -0.0166 in assay [4]; -0.0589 in [5]; 0.772 in assay [6]; 0.38 in assay [7]. Moreover, the composite z-score in [8] was 0.179; in assay [9] it was 0.603; in [10], -0.765. Further, in assay [2], the composite Z-score was -1.49 (inactive).

Consider `COc1ccc([Si](C)(C)[C@H]2[C@H](CCn3cc([C@H](O)c4ccccc4)nn3)O[C@@]3(C(=O)N(Cc4ccc(N5CCOC5=O)cc4)c4ccccc43)[C@@H]2C)cc1`, for which the composite z-score in assay [1] was -0.397; in assay [3], -0.172; in [4], -0.186; in assay [5] it was -0.586; in assay [6], -0.55; in [7], -1.14. The composite z-score in assay [8] was -0.426; in assay [9], -0.586; in assay [10] it was -0.321. Besides, the composite Z-score in [2] is 0.486 (inactive).

For the compound `COCC(=C=CC[C@H](O)c1ccc(OCCO)cc1)C[C@H](O)COCc1ccccc1`, the composite z-score is 0.589 in [1]; -0.123 in [3]; -0.14 in assay [4]; 0.561 in assay [5]; 1.07 in [6]; 0.476 in assay [7]. Moreover, the composite z-score was 0.703 in assay [8], 0.538 in [9] and 0.654 in assay [10]. Also, the composite Z-score in assay [2] was 0.0082 (inactive).

With `Cc1ccc(S[C@]2(C(=O)NC(C)C)CC(=O)N(Cc3ccccc3C(F)(F)F)[C@@H]2c2ccc(CO)cc2I)cc1`, the composite z-score in assay [1] is 0.671; in assay [3], -0.236; in [4], -0.128; in [5], 0.344; in assay [6], 0.352; in assay [7], -0.0811. The values for the composite z-score in assay [8], in [9] and in assay [10] were 0.0747, -1.35 and -0.03, respectively. Also, in assay [2], the composite Z-score is 0.0903 (inactive).

Take `CCOC(=O)C1=C[C@@H](c2ccccc2)N(S(=O)(=O)c2ccc(C)cc2)[C@H]1c1cccc(Cl)c1`: the composite z-score was 0.895 in [1]; 0.224 in assay [3]; 0.152 in [4]; 0.703 in [5]; -0.102 in [6]; 0.882 in assay [7]. Also, the figures for the composite z-score in assay [8], in assay [9] and in [10] were 1.31, -0.599 and 1.11, respectively. Besides, the composite Z-score in [2] was -0.101 (inactive).
